Source: PubChem
A selection: hits, their analogues and other compounds. The true share with any hit is near 3.2%.
Mcl1 Bid PPI – Mcl-1/Bid binding inhibitors, primary screen, biochemical, TR-FRET, 1536-well; inhibition, % at 21.7 µM; Induced myeloid leukemia cell differentiation protein Mcl-1 (Homo sapiens), Q07820; AID 1021, 2008; TR-FRET Mcl-1/Bid-Dy647 peptide binding; 220,000 compounds, 0.97% hits;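 active = compounds that cut the binding signal by more than half at the single screening dose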;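 note: His-tagged Mcl-1 with europium anti-His antibody binding Bid BH3 peptide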
Target sequence (Q07820 whole entry, looked up): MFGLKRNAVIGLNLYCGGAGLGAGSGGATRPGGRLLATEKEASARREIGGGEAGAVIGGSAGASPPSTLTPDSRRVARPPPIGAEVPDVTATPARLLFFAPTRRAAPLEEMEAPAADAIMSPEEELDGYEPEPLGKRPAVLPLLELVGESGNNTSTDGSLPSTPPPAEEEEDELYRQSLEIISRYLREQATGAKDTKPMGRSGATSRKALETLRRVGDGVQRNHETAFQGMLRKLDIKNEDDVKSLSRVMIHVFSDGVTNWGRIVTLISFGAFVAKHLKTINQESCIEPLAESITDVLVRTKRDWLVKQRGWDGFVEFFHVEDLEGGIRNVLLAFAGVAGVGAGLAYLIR
14-3-3 Bad PPI – inhibitors of 14-3-3 zeta/Bad binding, primary screen, biochemical, TR-FRET, bovine 14-3-3 zeta; 14-3-3 protein zeta/delta (Bos taurus), P63103; inhibition, % at 21.7 µM; AID 781, 2007; 220,000 compounds, 0.71% hits; TR-FRET 14-3-3zeta/Dy647-pBad peptide displacement, 1 h;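 active = inhibition above about 70%, limit read from the data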
Target sequence (P63103 whole entry, looked up): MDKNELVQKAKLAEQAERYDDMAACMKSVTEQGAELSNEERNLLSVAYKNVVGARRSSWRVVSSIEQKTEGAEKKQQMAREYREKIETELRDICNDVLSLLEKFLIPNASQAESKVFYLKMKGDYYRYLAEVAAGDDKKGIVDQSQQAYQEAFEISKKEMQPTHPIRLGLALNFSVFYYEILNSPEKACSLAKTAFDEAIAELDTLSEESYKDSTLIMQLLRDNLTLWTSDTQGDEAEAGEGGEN
NCF1 inh – p47phox/p22phox peptide binding inhibitors, primary screen, biochemical, uHTS, NADPH oxidase regulatory subunit; Neutrophil cytosol factor 1 (Homo sapiens), P14598; fluorescence polarization, 2 h; inhibition, % at 24.7 µM; 220,000 compounds, 0.53% hits; AID 1274, 2008;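 active = inhibition above about 30%, limit read from the data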
Mcl1-Noxa inh – Mcl-1/Noxa binding inhibitors, primary screen, biochemical, TR-FRET, 1536-well; TR-FRET Mcl-1/Noxa peptide binding, 2 h; 220,000 compounds, 1.5% hits; AID 1022, 2008; inhibition, % at 21.7 µM;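 active = compounds that cut the protein-peptide binding signal by more than 50% relative to plate controls in a single-dose test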;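 note: His-tagged Mcl-1 with rhodamine Noxa BH3 peptide and terbium anti-His antibody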
Mcl-1 Bim block – inhibitors of Bim peptide binding to Mcl-1, primary screen, biochemical, bead-based flow cytometry, multiplex; Bim peptide-Mcl-1 binding; 190,000 compounds, 0.1% hits; Induced myeloid leukemia cell differentiation protein Mcl-1 (Homo sapiens), Q07820; inhibition, % at 10 µM; in the data active = inhibition above about 40%
A number is an active result; - = inactive; . = no result given; [ ] = another dose, or the depositor's remark.

SMILES	Mcl1 Bid PPI	14-3-3 Bad PPI	NCF1 inh	Mcl1-Noxa inh	Mcl-1 Bim block
O=C(N/N=C/c1cccc(F)c1)c1c(O)c2ccccc2[nH]c1=O	50.7	-	-	64.2	-
O=C(c1cccc(N2C(=O)c3ccccc3C2=O)c1)N1CCCCCC1	-	-	-	-	-
C#CCOCCOCCOCCNc1nc(N2CCN(C(=O)[C@H](CCC(=O)O)n3cc(C(N)CC(C)C)nn3)CC2)nc(N2CCN(C(=O)[C@H](CCC(=O)O)n3cc(C(N)[C@H](C)CC)nn3)CC2)n1 (some centres undefined)	76	-	.	-	-
Cc1nc(=S)c2ccccc2[nH]1	-	-	-	-	-
FC(F)(F)c1nc(=S)c2ccccc2[nH]1	-	-	-	-	86.0
COc1ccc(-c2csc(C)n2)cc1OC	-	-	-	-	-
C/C(N)=C(/C#N)C(=O)COC(=O)Cc1coc2cc(C)ccc12	-	-	-	-	-
COCCn1c(SCC(=O)NCc2ccc3c(c2)OCO3)nc2ccccc2c1=O	-	-	-	-	-
CCOc1ccc(C(=O)NC(=S)Nc2ccc(N3CCC(C)CC3)cc2)cc1[N+](=O)[O-]	54	-	-	-	-
O=C(CN1CCN(c2ccc(O)cc2)CC1)Nc1cc(S(=O)(=O)N2CCCCC2)ccc1Cl	-	-	-	69	-
NC(Cc1ccc(O)c([N+](=O)[O-])c1)C(=O)O (centres undefined)	-	-	-	-	-
S=c1[nH]cc(-c2ccccc2)[nH]1	-	-	-	-	.
C#Cc1ccc([C@@H]2C=C(C(=O)NCc3ccccc3)O[C@H](OCc3ccc(CO)cc3)C2)cc1	-	-	-	-	-
CC(C)N1C(=O)/C(=C/c2nc3ccccc3c(=O)n2-c2ccccc2)c2ccccc21	77.9	77.2	-	54.9	-
CSc1nc(SCCO)c2sc3nc(-c4ccco4)c4c(c3c2n1)CC(C)(C)OC4	84.7	-	-	99.2	-
COc1ccc(CN2CCN(S(=O)(=O)c3ccc(F)cc3)CC2)c(OC)c1OC	-	77	-	-	-
COc1ccc(NC(=O)c2ccco2)cc1NC(=O)c1ccco1	-	-	-	-	41.0
CC(C)Cc1nc2ccc(N)cc2[nH]1	-	-	-	-	-
Oc1ccc(-c2nc(-c3ccc(O)c(O)c3)cs2)cc1	-	-	-	59	-
CN(C)S(=O)(=O)c1cccc(NC(=O)c2cc3c(=O)n4ccccc4nc3s2)c1	69	-	-	-	-
COc1ccc(CCNC(=O)CCCN2C(=O)c3ccccc3C2=O)cc1OC	61.9	-	-	-	-
COC(=O)CNC(=O)C(Cc1ccccc1)NS(=O)(=O)c1ccc2c(c1)c(=O)n(C)c(=O)n2C (centres undefined)	-	-	-	-	-
O=C(N/N=C/c1c(O)n(-c2ccccc2Cl)c(=O)c2ccccc12)c1cccnc1	-	-	-	55.4	-
CCCCSc1cc(C)nc(N)n1	78.8	-	-	-	.
O=C1c2cccc3cccc(c23)C(=O)N1OS(=O)(=O)c1ccc(Br)cc1	-	-	-	-	-
SMILES	Mcl1 Bid PPI	14-3-3 Bad PPI	NCF1 inh	Mcl1-Noxa inh	Mcl-1 Bim block
O=C(COC(=O)C1CC(=O)N(c2ccc3c(c2)OCCO3)C1)NC1CCCc2ccccc21 (centres undefined)	-	-	-	-	-
CC1CCC(NC(=O)C2CC(=O)N(c3ccc4c(c3)OCCO4)C2)CC1 (centres undefined)	-	-	-	-	-
COc1ccc(OC(=O)NCCc2ccccc2)cc1	-	-	-	-	.
O=C(O)/C=C/c1ccc([N+](=O)[O-])o1	-	-	-	-	-
COc1cccc(CN2CCN(Cc3nc(C(C)C)cs3)CC2CCO)c1 (centres undefined)	-	-	-	-	-
Cc1scc(C(=O)N/N=C/c2ccc(Cl)s2)c1C	-	-	-	-	-
CCCCNC(=O)C1CCN(S(=O)(=O)N2CCCCCC2)CC1	-	-	-	-	-
Nc1nc2nc(SCC(=O)N3CCCc4ccccc43)[nH]c2c(=O)[nH]1	-	-	-	59	-
Cc1cc(C)c2nc3nc(C)c(C)cc3c(N)c2c1	-	-	34.8	-	-
COc1ccc(OC)c(C2CC(=O)Nc3c2c(=O)[nH]c2ncnn32)c1 (centres undefined)	-	-	-	-	-
CCC(/C=C1\Sc2ccc(OC)cc2N1CCO)=C\c1sc2ccc(OC)cc2[n+]1CCO	-	-	-	-	42
CCCOc1ccccc1NC(=O)c1ccc(N)cc1	-	-	-	-	-
COc1ccc(-c2csc(Cc3nnc4n3CCCCC4)n2)cc1OC	55.4	-	-	62.5	-
O=c1cc(CSc2nnnn2-c2ccccc2)nc2scc(-c3ccccc3)n12	-	-	-	-	-
O=C(OCC(=O)N1CCN(C(=O)c2ccco2)CC1)c1cc(-c2ccco2)nc2ccccc12	-	-	-	99	-
C#CCOCCOCCOCCNc1nc(N2CCN(C(=O)[C@H](Cc3cc4ccccc4[nH]3)n3cc([C@@H](N)CC(C)C)nn3)CC2)nc(N2CCN(C(=O)[C@H](Cc3cc4ccccc4[nH]3)n3cc([C@@H](N)CC(C)C)nn3)CC2)n1	75	-	.	54	-
COc1cc2c(cc1NC(=S)NC(=O)/C=C/c1ccc(OC)c(OC)c1)oc1ccccc12	62.2	80.7[fluorescence artefact?]	36.7	-	-
CCN1CCN(C(=S)c2ccc([N+](=O)[O-])cc2)CC1	-	-	-	-	-
Oc1ccc(/C=N/NC(=S)Nc2cccnc2)cc1O	-	84[fluorescence artefact?]	-	59	-
COc1ccc(CCNC(=O)c2ccccc2Cl)cc1OC	-	-	-	-	-
N#C/C(=C\c1ccc(N2CCCCC2)o1)C(=O)Nc1cccc(Br)c1	-	-	37	-	.
CCCC(=O)NCCCCNC(=O)CCC	-	-	-	-	-
Cc1ccc(-c2cc(-c3ccc(F)cc3)nc(N)c2C#N)o1	-	-	-	-	-
Cc1ccc(-c2cc(-c3ccccc3Cl)c(C#N)c(N)n2)o1	-	-	-	60.1	-
Nc1ncnc(Oc2ccccc2F)c1[N+](=O)[O-]	-	-	-	-	-
SMILES	Mcl1 Bid PPI	14-3-3 Bad PPI	NCF1 inh	Mcl1-Noxa inh	Mcl-1 Bim block
Cc1cccc(NC(=O)c2cccs2)n1	-	-	-	78.3	-
COc1ccc([N+](=O)[O-])cc1N(CC(=O)NCC1CCCO1)S(C)(=O)=O (centres undefined)	-	-	-	-	-
COc1ccc(C2C(C(C)=O)=C(O)C(=O)N2c2nc3ccccc3s2)cc1OC (centres undefined)	-	-	-	-	-
O=c1cc(CO)[nH]cc1OCc1ccccc1	-	-	-	-	.
CN(CCC#N)C(=S)Nc1ccc(S(=O)(=O)N2CCOCC2)cc1	-	-	-	-	-
CC(=O)Cc1nsc(NC(=O)c2ccc(-c3cc(C(F)(F)F)ccc3Cl)o2)n1	68	-	-	-	-
Cc1ccc(NC(=O)CN(C)CC(=O)Nc2ccccc2-c2ccccc2)cc1	-	-	-	-	-
CCCCOCCCNC(=O)N[C@H](C(=O)OC)C(C)CC (some centres undefined)	-	-	-	-	.
O=C(N/N=C/c1ccco1)c1cccc(N2CCCC2=O)c1	-	-	-	-	-
